Measured values as given in PubChem BioAssay AID1159580 (chemical genetic matrix, 2015).
Hit rate of the full screen: of about 5,500 compounds, about 2,000 (36%) were called active. Not shown: some 18% with an inconclusive outcome. No stated cut-off is given here; in the data, active means normalized growth mostly below about 0.91 (no sharp cut-off); inconclusive means no clear call, values can overlap the other calls; inactive means mostly above about 0.92. Some of the results follow.

Experiment: chemical genetic growth profiling, strain panel (AID 1159580);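 further: tested at 20 µM; growth read once vehicle control cultures reached saturation at 30 °C; 1 = growth at the plate median or of vehicle wells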
Conditions: growth OD

Measured: normalized growth

CC1=C2C(O)C(=O)OC3CC4C(C)(C)C(=O)C=C[C@]4(C)C(CC1)[C@]23C (some centres not stated)
inactive: S. cerevisiae deletion strains, locus YJR043C, strain POL32, stronger effect = lower value 1.01 | S. cerevisiae deletion strains, locus YJR066W, strain TOR1, stronger effect = lower value 0.967 | S. cerevisiae deletion strains, locus YJR075W, strain HOC1, stronger effect = lower value 1.03 | S. cerevisiae deletion strains, locus YKL009W, strain mrt4, stronger effect = lower value 1.03 | S. cerevisiae deletion strains, locus YKL068W, stronger effect = lower value 1.01 | S. cerevisiae deletion strains, locus YKL085W, strain MDH1 (second series), stronger effect = lower value 1 | S. cerevisiae deletion strains, locus YKL085W, strain MDH1, stronger effect = lower value 1 | S. cerevisiae deletion strains, locus YKL160W, strain elf1, stronger effect = lower value 1 | S. cerevisiae deletion strains, locus YKR001C, strain vps1, stronger effect = lower value 0.996 | S. cerevisiae deletion strains, locus YKR026C, strain gcn3, stronger effect = lower value 1.01 | S. cerevisiae deletion strains, locus YKR091W, strain srl3, stronger effect = lower value 1.01 | S. cerevisiae deletion strains, locus YLL001W, strain dnm1, stronger effect = lower value 0.992 | S. cerevisiae deletion strains, locus YLL026W, stronger effect = lower value 1.01 | S. cerevisiae deletion strains, locus YLL041C, strain sdh2, stronger effect = lower value 1.02 | S. cerevisiae deletion strains, locus YLR027C, strain aat2, stronger effect = lower value 1 | S. cerevisiae deletion strains, locus YLR039C, strain RIC1, stronger effect = lower value 1.15 | S. cerevisiae deletion strains, locus YLR058C, strain SHM2, stronger effect = lower value 1.03 | S. cerevisiae deletion strains, locus YLR102C, strain apc9, stronger effect = lower value 1.02 | S. cerevisiae deletion strains, locus YLR113W, strain HOG1, stronger effect = lower value 0.984 | S. cerevisiae deletion strains, locus YLR221C, strain rsa3, stronger effect = lower value 1.03 | S. cerevisiae deletion strains, locus YLR258W, strain gsy2, stronger effect = lower value 1.01 | S. cerevisiae deletion strains, locus YLR262C, strain YPT6 (second series), stronger effect = lower value 1.06 | S. cerevisiae deletion strains, locus YLR268W, strain sec22, stronger effect = lower value 1.02 | S. cerevisiae deletion strains, locus YLR320W, strain mms22, stronger effect = lower value 1.01 | S. cerevisiae deletion strains, locus YLR342W, strain FKS1 (second series), stronger effect = lower value 1.03 | S. cerevisiae deletion strains, locus YLR342W, strain FKS1, stronger effect = lower value 1.01 | S. cerevisiae deletion strains, locus YLR357W, strain rsc2, stronger effect = lower value 1.02 | S. cerevisiae deletion strains, locus YLR370C, strain arc18, stronger effect = lower value 1 | S. cerevisiae deletion strains, locus YLR371W, strain rom2, stronger effect = lower value 0.985 | S. cerevisiae deletion strains, locus YLR384C, strain iki3, stronger effect = lower value 1.02 | S. cerevisiae deletion strains, locus YLR418C, strain cdc73, stronger effect = lower value 1.07 | S. cerevisiae deletion strains, locus YML016C, strain PPZ1, stronger effect = lower value 1.02 | S. cerevisiae deletion strains, locus YML032C, strain rad52, stronger effect = lower value 1 | S. cerevisiae deletion strains, locus YML120C, strain ndi1, stronger effect = lower value 1 | S. cerevisiae deletion strains, locus YML124C, strain tub3, stronger effect = lower value 1.01 | S. cerevisiae deletion strains, locus YMR058W, strain fet3, stronger effect = lower value 1.01 | S. cerevisiae deletion strains, locus YMR078C, strain ctf18, stronger effect = lower value 1.02 | S. cerevisiae deletion strains, locus YMR125W, strain sto1, stronger effect = lower value 1.01 | S. cerevisiae deletion strains, locus YMR129W, stronger effect = lower value 1.01 | S. cerevisiae deletion strains, locus YMR205C, strain PFK2, stronger effect = lower value 1 | S. cerevisiae deletion strains, locus YMR223W, strain ubp8, stronger effect = lower value 1.01 | S. cerevisiae deletion strains, locus YMR231W, strain pep5, stronger effect = lower value 1.01 | S. cerevisiae deletion strains, locus YMR307W, strain GAS1, stronger effect = lower value 1.03 | S. cerevisiae deletion strains, locus YNL067W, strain RPL9B, stronger effect = lower value 1.05 | S. cerevisiae deletion strains, locus YNL071W, strain lat1, stronger effect = lower value 0.999 | S. cerevisiae deletion strains, locus YNL128W, strain TEP1, stronger effect = lower value 1.02 | S. cerevisiae deletion strains, locus YNL183C, strain NPR1, stronger effect = lower value 0.978 | S. cerevisiae deletion strains, locus YNL209W, strain ssb2, stronger effect = lower value 1.01 | S. cerevisiae deletion strains, locus YNL233W, strain BNI4, stronger effect = lower value 1.06 | S. cerevisiae deletion strains, locus YNL248C, strain rpa49, stronger effect = lower value 1.01 | S. cerevisiae deletion strains, locus YNL250W, strain rad50, stronger effect = lower value 1.03 | S. cerevisiae deletion strains, locus YNL271C, strain bni1, stronger effect = lower value 1.02 | S. cerevisiae deletion strains, locus YNL298W, strain CLA4, stronger effect = lower value 1 | S. cerevisiae deletion strains, locus YNL307C, strain MCK1, stronger effect = lower value 1.03 | S. cerevisiae deletion strains, locus YNL322C, strain KRE1 (second series), stronger effect = lower value 1.04 | S. cerevisiae deletion strains, locus YNR049C, strain mso1, stronger effect = lower value 1.01 | S. cerevisiae deletion strains, locus YNR052C, strain pop2, stronger effect = lower value 1.04 | S. cerevisiae deletion strains, locus YOL012C, strain htz1 0.949 | S. cerevisiae deletion strains, locus YOL147C, strain pex11, stronger effect = lower value 1.01 | S. cerevisiae deletion strains, locus YOR001W, strain rrp6, stronger effect = lower value 1.01 | S. cerevisiae deletion strains, locus YOR061W, strain CKA2, stronger effect = lower value 1.01 | S. cerevisiae deletion strains, locus YOR069W, strain VPS5, stronger effect = lower value 1.01 | S. cerevisiae deletion strains, locus YOR070C, strain gyp1, stronger effect = lower value 1.02 | S. cerevisiae deletion strains, locus YOR080W, strain dia2, stronger effect = lower value 1.02 | S. cerevisiae deletion strains, locus YOR083W, strain WHI5, stronger effect = lower value 1.01 | S. cerevisiae deletion strains, locus YOR106W, strain vam3, stronger effect = lower value 0.983 | S. cerevisiae deletion strains, locus YOR136W, strain idh2, stronger effect = lower value 1.03 | S. cerevisiae deletion strains, locus YOR144C, strain elg1, stronger effect = lower value 1.01 | S. cerevisiae deletion strains, locus YOR184W, strain ser1, stronger effect = lower value 1.01 | S. cerevisiae deletion strains, locus YOR231W, strain MKK1, stronger effect = lower value 1.03 | S. cerevisiae deletion strains, locus YOR265W, strain rbl2, stronger effect = lower value 1 | S. cerevisiae deletion strains, locus YOR270C, strain vph1, stronger effect = lower value 1.05 | S. cerevisiae deletion strains, locus YOR290C, strain snf2, stronger effect = lower value 1.01 | S. cerevisiae deletion strains, locus YOR316C, strain cot1, stronger effect = lower value 1.01 | S. cerevisiae deletion strains, locus YPL051W, strain arl3, stronger effect = lower value 1.02 | S. cerevisiae deletion strains, locus YPL055C, strain LGE1, stronger effect = lower value 1.03 | S. cerevisiae deletion strains, locus YPL078C, strain atp4, stronger effect = lower value 0.998 | S. cerevisiae deletion strains, locus YPL106C, strain sse1, stronger effect = lower value 1.03 | S. cerevisiae deletion strains, locus YPL240C, strain hsp82, stronger effect = lower value 1.01 | S. cerevisiae deletion strains, locus YPL241C, strain CIN2, stronger effect = lower value 1.01 | S. cerevisiae deletion strains, locus YPL256C, strain CLN2, stronger effect = lower value 1.01 | S. cerevisiae deletion strains, locus YPR119W, strain clb2, stronger effect = lower value 1.01 | S. cerevisiae deletion strains, locus YPR141C, strain kar3, stronger effect = lower value 1.03 | S. cerevisiae deletion strains, locus YPR163C, strain tif3, stronger effect = lower value 1.02 | S. cerevisiae deletion strains, locus YPR167C, strain met16, stronger effect = lower value 1.03 | S. cerevisiae deletion strains, strain wtn01, stronger effect = lower value 0.994 | S. cerevisiae strains, strain wild type, stronger effect = lower value 1.01
